MCF10A rereplic – induces DNA re-replication in MCF 10a normal breast cells; AID 624296; Potency, µM (top dose mostly 46.1 µM), for the others: top-dose activity, positive = re-replication, usual class: activators; MCF 10A DNA re-replication, Hoechst nuclear intensity, 48 h; actives 2.9% (n = 350,000); further: potency means the concentration at half of the fitted maximal effect; % of control where 0% means no effect; nearly all actives have a fitted effect of over 50% in size
SW480 rerep – inducers of DNA re-replication in SW480 colon cancer cells. Potency, µM (titrated, usually from 46.1 µM), inactives show at the highest dose re-replication activation, most hits filed as activators. actives 1.8% (n = 340,000). SW480 DNA re-replication, Hoechst DNA content imaging, 48 h; further: potency means the concentration at half of the fitted maximal effect; % of control where 0% means no effect; nearly all actives have a fitted effect of over 55% in size
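First, 250 cells per well were seeded. Next, compound or vehicle (23 nL) was pinned in, plates sat 48 hr at 37 C. Finally Hoechst was added for 40 min before fluorescence scanning.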
D3 antag – blocks the human D3 dopamine receptor. D3R cells, DiscoveRx beta-arrestin luminescence, antagonist mode; hits give low values. max response, negative = inhibition, %. actives 2.5% (n = 360,000). AID 652054; in the data active means max response below about -50%; inconclusive means no clear call, values can overlap the other calls; further: on the % scale 0 is the no-effect control and ±100 the full control effect
Target sequence (P35462 whole entry, looked up): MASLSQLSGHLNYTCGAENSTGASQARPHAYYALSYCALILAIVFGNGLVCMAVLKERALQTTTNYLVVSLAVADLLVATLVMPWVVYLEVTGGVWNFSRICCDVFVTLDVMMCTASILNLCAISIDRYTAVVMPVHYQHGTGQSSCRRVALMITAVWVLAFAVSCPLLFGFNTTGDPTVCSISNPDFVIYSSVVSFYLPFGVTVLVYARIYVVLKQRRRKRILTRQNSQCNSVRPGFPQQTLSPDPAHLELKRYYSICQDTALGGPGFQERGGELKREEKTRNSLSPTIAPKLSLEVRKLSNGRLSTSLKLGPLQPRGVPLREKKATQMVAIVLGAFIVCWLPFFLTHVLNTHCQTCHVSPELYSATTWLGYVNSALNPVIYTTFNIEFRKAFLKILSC
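Cells plated overnight at 1500 cells/well, then exposed to library compounds with dopamine controls for 90 minutes at 37 degrees C. DiscoveRx reagent added for 30–60 minutes at room temperature; luminescence read, quantitative HTS format.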
D3 ag – D3 dopamine receptor (human) agonism; actives 0.58% (n = 410,000); D3R DiscoveRx beta-arrestin cells, luminescence, 90 min; max activation, %; in the data active means max activation above about 30%; further: 0% is about no effect
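Agonist-mode cell screen: cells plated at 1500/well and incubated overnight at 37 °C, then exposed to library compounds for 90 min at 37 °C. Detection reagent was added for 30–60 min at room temperature, and luminescence was read.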
KB-V1 MDR tox – kills drug-selected multidrug resistant KB-V1 cells; AID 1347076; Potency, µM (top dose mostly 46.1 µM), actives largely listed as cytotoxic; KB-V1 MDR cells viability, CellTiter-Glo, 72 h; actives 3.4% (n = 400,000); further: potency means the concentration at half of the fitted maximal effect; on the % scale 0 is the no-effect control and ±100 the full control effect; nearly all actives have a fitted effect of over 60% in size
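KB-V1 cells (P-gp-expressing MDR subline of KB-3-1) in phenol-red-free DMEM with 10% FBS were exposed to library compounds over a concentration series for 72 h at 37 degrees C. Viability read by CellTiter-Glo luminescence; concentration-effect curves fitted after normalization.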
KB-3-1 tox – KB-3-1 parental cell cytotoxicity; AID 1347075; KB-3-1 viability, CellTiter-Glo ATP luminescence, 72 h; Potency, µM (highest dose often 46.1 µM), hits mostly cytotoxic; actives 1.4% (n = 400,000); further: potency means the concentration at half of the fitted maximal effect; on the % scale 0 is the no-effect control and ±100 the full control effect; nearly all actives have a fitted effect of over 60% in size
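Cytotoxicity measured as CellTiter-Glo luminescence after 72 h at 37 C. Compound titrations were pinned onto drug-naive KB-3-1 parental adenocarcinoma cells grown in DMEM with 10% FBS, and normalized data fitted to concentration-response curves.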
Starred values were filed as active, the others as inactive; i = inactive; ? = inconclusive; / = no result shown; ! = not active in a repeat. This is a sample that favours compounds with a hit; in the whole collection about 8.9% have one here. Unless noted, the call rests on the fitted dose curve; in most records, active means well fitted curve in the direction sought with a large enough effect; inconclusive means small, poorly fitted or top-dose-only effect, or another doubt; inactive means no such curve, though single readings can be large; an effect the other way counts as inactive or inconclusive.

SMILES | MCF10A rereplic | SW480 rerep | D3 antag | D3 ag | KB-V1 MDR tox | KB-3-1 tox
CCOP(=S)(OCC)SCSc1ccc(Cl)cc1 | / | / | / | 48* | / | /
COc1ccccc1CN1CCCC(C(=O)c2ccccc2SC)C1 (configuration not stated) | -2% | -3% | ? | -7 | ? | i
CCN(CC)C(=O)N[C@H]1C[C@@H]2c3cccc4[nH]cc(c34)C[C@H]2N(C)C1 | -4% | 8% | -4 | 79* | ? | i
O=c1cc(O)c2ccccc2[nH]1 | ? | 10% | -25 | 13 | ? | i
CCCCn1c(O)c(C(C)=NCCN2CCCCC2)c(=O)[nH]c1=O | 1% | 0% | -71* | -8 | i | i
COc1cc(CN2CCN(c3cc(C)ccc3C)CC2)ccc1O | 13% | -7% | ? | -13 | i | i
CCCC1=Nc2cc(C(=O)NCCCN(CC)CC)ccc2Sc2ccccc21 | / | / | / | -18 | i | ?
O=C(Nc1ccc(Br)cc1C(=O)O)c1ccc2c(c1)C(=O)N(Cc1ccccc1)C2=O | ? | 0% | -10 | -1 | i | i
CC(C)(O)/C=C/C(=O)C(C)(O)C1C(O)CC2(C)C3CC=C4C(C=C(O)C(=O)C4(C)C)C3(C)C(=O)CC12C (configuration not stated) | 2.9µM* | ? | 1 | 8 | 0.92µM* | 0.18µM*
CNC(=O)Oc1ccc(-c2cn3cc(C)ccc3n2)cc1 | 8% | ? | 8 | -5 | 18µM* | i
O=[N+]([O-])c1ccc(C2[C@H]3C(c4ccccc4)=NC4(CCCC4)N23)cc1 (some centres not stated) | 4% | -1% | -7 | 6 | i | i
O=c1oc2ccccc2c(O)c1C(CC(O)c1ccc(-c2ccc(Br)cc2)cc1)c1ccccc1 (configuration not stated) | / | / | / | 8 | / | /
Oc1ccc(O)c2c1C1(Cl)C(Cl)=C(Cl)C2(Cl)C1(Cl)Cl | 16µM* | ? | ? | -16 | i | i
Cn1nc(-c2ccccc2)nc2c(=O)n(C)c(=O)nc1-2 | / | / | / | / | 5.8µM* | 4.6µM*
COC(=O)C1=C(C(=O)OC)SC2(S1)C(C(=O)OC)=C(C(=O)OC)Sc1c2ssc1=O | ? | 1µM* | -96* | -10 | ? | ?
COC(=O)C1=C(c2cccc(OCc3ccccc3)c2)C[C@@H]2CC[C@H]1N2C(=O)NCc1ccccc1OC | ? | 2% | -52* | -20 | i | i
CC(=O)Nc1ccccc1C(=O)OCc1cccc(F)c1 | 10% | -5% | 12 | 3 | i | i
COc1ccc(NS(=O)(=O)c2ccc3c(c2)oc(=O)n3C)cc1Cl | 8% | -27% | 13 | 3 | ? | i
O=C(NC1CC2CCCC(C1)N2)c1ccccc1 (configuration not stated) | 2% | -1% | 5 | 4 | i | i
Cc1cccc(-n2c(C)nc3ccccc3c2=O)c1C | 11% | 1% | -18 | -11 | ? | i
COc1ccc(-c2nc3ccccc3c(=O)n2-c2ccc(OC)cc2)cc1 | 22% | -8% | -8 | -8 | i | i
Cc1ccc(S(=O)(=O)NN=Cc2cc(Cl)ccc2O)cc1 | ? | 9% | -17 | 3 | i | i
O=C(c1cc2cc(Cl)ccc2[nH]1)N1CCC2(CC1)OCCO2 | 23µM* | -2% | -9 | 3 | i | i
COC(=O)C1=C(c2cc3ccccc3o2)C[C@@H]2CC[C@H]1N2C(=O)NCc1ccccc1 | 14% | -8% | -50* | 6 | i | i
CCOC(=O)C1C(=O)N(C)C2(C)CC1c1cc(OC)ccc1O2 (configuration not stated) | 4% | 6% | 15 | 1 | i | i
Cc1ccc(C(=O)N[C@@H](C)CN2C3=NC[C@@H](Cc4ccccc4)N3C[C@H]2Cc2ccc(O)cc2)cc1Br | 5% | -8% | -70* | -53 | i | ?
CC(C)C[C@H]1C(=O)N2CCC[C@H]2[C@]2(O)O[C@](NC(=O)[C@@H]3C[C@@H]4c5cccc6[nH]cc(c56)C[C@H]4N(C)C3)(C(C)C)C(=O)N12 | / | / | / | 17 | / | /
C=CCn1c(O)c(C(C)=NCCN2CCCCC2)c(=O)[nH]c1=O | 2% | -8% | -65* | -6 | i | i
